Experimental findings from US20060069055, “Delivery of polynucleotides” (published 2006) are described below.

Chain of NF-kB p50/p50 homodimer (P19838 1-433, one chain of several): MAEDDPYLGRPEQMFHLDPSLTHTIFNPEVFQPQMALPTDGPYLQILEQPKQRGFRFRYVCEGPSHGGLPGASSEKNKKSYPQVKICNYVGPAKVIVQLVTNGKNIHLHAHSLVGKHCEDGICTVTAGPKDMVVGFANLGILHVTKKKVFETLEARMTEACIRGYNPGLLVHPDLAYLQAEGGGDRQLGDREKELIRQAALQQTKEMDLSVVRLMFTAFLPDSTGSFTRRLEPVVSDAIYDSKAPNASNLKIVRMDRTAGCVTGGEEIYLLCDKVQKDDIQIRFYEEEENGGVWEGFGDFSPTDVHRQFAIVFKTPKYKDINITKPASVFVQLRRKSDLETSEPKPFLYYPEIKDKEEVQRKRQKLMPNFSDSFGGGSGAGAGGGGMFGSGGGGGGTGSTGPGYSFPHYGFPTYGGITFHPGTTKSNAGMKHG

For this assay, the target named is NF-kB p50/p50 homodimer (Homo sapiens, UniProt P19838 P19838:1-433). The assay can be described thus: EMSA; Table 3 gives 92 for PO. The conditions noted are these: protein: extract; tags: nuclear extract of LPS-stimulated THP-1 cells; chain copies: 2 stated; dsDNA, one strand shown. The source says:
The EMSA assay was employed to characterize oligonucleotide decoys for the NF-κB transcription factor. […] Using the above modified oligonucleotides to compete for binding for the above-mentioned NF-κB family members, it was possible to compare the binding affinity of these oligonucleotides against the high affinity radiolabeled probe and each other. This assay has also enabled the design of a decoy which selectively binds particular members of the NF-κB family. By using increasing concentrations of various oligonucleotides, it was observed that, by deleting or changing targeted residues in the binding site, it was possible to specifically decrease the binding of the decoy molecule to p50/p50 homodimers, while retaining the affinity for p65/p50 and cRel/p50 heterodimers.
The NF-κB gel shift assays (EMSA) were performed as follows. A double-stranded oligonucleotide containing a consensus NF-κB binding site (5′ […].GGC 3′) (SEQ ID NO: 26) was end-labeled with γ³²P-ATP using T4 Polynucleotide Kinase (Promega). […] The dried gels were imaged and quantitated using a Typhoon 8600 Phosphorlmager (Amersham) and ImageQuant software. […]
On the technique in general: Mobility shift assays separate free from complexed probe on a gel.
As for AGTTGAGGACTTTCCAGGC, the IC50 stood at 96 fold molar excess.
